Most compounds without a hit are left out; they make up all but 31% or so of the library.
CYP2C19 inh – blockers of cytochrome P450 2C19 activity – biochemical, luminescence, ADME assay, primary screen; AID 778, 2007; CYP2C19 Supersomes, luciferin-H EGE luminescence, 30 min; 96,000 compounds, 21% hits; inhibition, % at 5 µM;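 active = CYP2C19 inhibition above a set limit at 5 µM in the primary screen, cut at about 50% in these data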
Target sequence (P33261 whole entry, looked up): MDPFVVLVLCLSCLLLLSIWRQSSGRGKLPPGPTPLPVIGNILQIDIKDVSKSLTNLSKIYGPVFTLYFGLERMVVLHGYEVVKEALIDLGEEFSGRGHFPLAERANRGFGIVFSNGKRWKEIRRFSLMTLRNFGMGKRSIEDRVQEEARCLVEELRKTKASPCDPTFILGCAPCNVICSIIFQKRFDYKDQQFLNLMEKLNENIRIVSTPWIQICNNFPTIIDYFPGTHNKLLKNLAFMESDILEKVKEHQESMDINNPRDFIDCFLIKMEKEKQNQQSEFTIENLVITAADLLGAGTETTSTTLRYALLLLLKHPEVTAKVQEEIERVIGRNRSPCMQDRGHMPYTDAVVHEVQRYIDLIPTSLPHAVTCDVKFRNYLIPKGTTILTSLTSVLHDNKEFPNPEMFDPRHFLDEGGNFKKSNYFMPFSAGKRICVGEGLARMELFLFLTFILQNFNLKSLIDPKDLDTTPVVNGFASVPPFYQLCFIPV
CYP2C9 inh – blockers of cytochrome P450 2C9 activity – biochemical, luminescence, ADME assay, primary screen. inhibition, % at 5 µM. 96,000 compounds, 20% hits. AID 777, 2007. CYP2C9 Supersomes, luciferin-H conversion. P11712;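 active = blocking of liver enzyme CYP2C9 beyond about 50% at 5 µM, limit read from the data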
PLAP act – PLAP enzyme activators, biochemical, luminescence, HTS. Alkaline phosphatase, placental type (Homo sapiens), P05187. 96,000 compounds, 1.2% hits. activation fold at 20 µM. purified PLAP enzyme, luminescent substrate read-out; stronger effect = higher value. AID 696, 2007; in the data active = activation fold above about 2
CYP2C9 act – human CYP2C9 activators, primary screen, biochemical, luminescence | Cytochrome P450 2C9 (Homo sapiens), P11712 | recombinant CYP2C9, luciferin-H conversion; stronger effect = higher value; factor 1 = untreated enzyme, 0 = blocked | activation factor at 5 µM | 96,000 compounds, 1.4% hits | AID 1024, 2008;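 active = activation factor of 2 or more for CYP2C9 at a 5 µM dose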
CYP2C19 activ – human CYP2C19 activators, primary screen, biochemical, luminescence; Cytochrome P450 2C19 (Homo sapiens), P33261; recombinant CYP2C19, luciferin-H EGE luminescence; stronger effect = higher value; 0 = fully inhibited enzyme, 1 = untreated enzyme; activation factor at 5 µM; 96,000 tested, under 10 active; AID 1025, 2008;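 active = activation factor of at least 2 at 5 µM in the primary screen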
Numbers stand for hits; . = inactive; / = no result shown; ! = repeats disagree.

SMILES | CYP2C19 inh | CYP2C9 inh | PLAP act | CYP2C9 act | CYP2C19 activ
CCOC(=O)c1c(C)[nH]c(C(=O)CSc2nnc(CC(C)c3ccccc3)o2)c1C (stereo not given) | . | 71 | / | . | .
c1ccc(Oc2cccc(NC3=NCCC3)c2)cc1 | . | . | . | . | .
CCC(=O)N(Cc1cc2cc(OC)ccc2[nH]c1=O)c1cccc(C)c1 | . | . | . | . | .
Cn1cc(SCC(=O)Nc2nccs2)c2ccccc21 | 64.4 | . | . | . | .
CCC(=O)N1CCN(c2nc(C)nc3sc(C)c(C)c23)CC1 | . | . | . | . | .
Cc1cccc(-c2nc(CSCC(=O)N3CCN(Cc4ccc5c(c4)OCO5)CC3)c(C)o2)c1 | 70 | . | . | . | .
COc1ccc(-c2cc(CNC(=O)CN3CCN(C)CC3)on2)cc1 | . | . | . | . | .
C=C(C)C(=O)OC1(C(F)(F)F)Oc2cc(C)ccc2NC1=O (stereo not given) | 63 | . | . | . | .
O=C(NCC(c1cccnc1)N1CCN(c2ccccc2F)CC1)OCc1ccccc1 (stereo not given) | 91.4 | 94.2 | . | . | .
COc1cc(OC)c(-c2nn3c(-c4cccnc4)nnc3s2)cc1OC | . | . | . | . | .
COc1cccc(NC(=O)CSc2nccn2-c2cccc(OC)c2)c1 | 61.0 | . | . | . | .
O=C(c1cccs1)N(Cc1ccccn1)Cc1ccco1 | 54 | . | . | . | .
Cc1ccc(S(=O)(=O)NCCCNC(=O)N2CCOCC2)cc1 | . | . | . | . | .
N#Cc1c(C(F)(F)F)cc(-c2ccco2)nc1SCc1ccccn1 | . | . | . | . | .
O=C(Cc1cccs1)Nc1ccc(N2CCOCC2)cc1 | . | . | . | . | .
CCOc1ccc2nc(NC(=O)C3CCCN(S(=O)(=O)c4cccs4)C3)sc2c1 (stereo not given) | 50 | 60 | . | . | .
Cc1cc(C(C)(C)C)oc1C(=O)N(CC(=O)NC1CCCC1)Cc1ccccc1Cl | . | 54.2 | . | . | .
Cc1c(Br)cc(C(=O)OC2CCN(C)CC2)c(C)c1C | . | . | . | 2.3 | .
Cn1cccc1-c1nc2ccc(NC(=O)c3cccs3)cc2[nH]1 | 73 | 78 | . | . | .
Cc1ccccc1S(=O)(=O)NC1OC(=O)C(Cl)=C1Cl (stereo not given) | . | . | . | . | .
CCCc1cc(=O)oc2cc(C)cc(O)c12 | . | . | . | . | .
Cc1sc(Nc2ccc([N+](=O)[O-])cc2)nc1-c1c(C)n(C)n(-c2ccccc2)c1=O | . | . | . | . | .
Cc1cc(=O)[nH]c(SCc2nc3ccccc3n2Cc2ccccc2)n1 | . | . | . | . | .
O=C(CCNS(=O)(=O)c1cccc2nsnc12)N1CCc2ccccc21 | 80 | . | . | . | .
O=c1[nH]c(CN2CCCCC2)nc2ccccc12 | . | . | . | . | .
SMILES | CYP2C19 inh | CYP2C9 inh | PLAP act | CYP2C9 act | CYP2C19 activ
CSc1nnc(CSCc2ccc(Cl)cc2Cl)n1-c1ccccc1 | 58.6 | 69.5 | . | . | .
Cc1ccccc1C(=O)NC(C)c1ccc2c(c1)CCCC2 (stereo not given) | . | . | . | 2.2 | .
CC1CC(NC(=O)C2(C)CC2(Cl)Cl)CC(C)(C)C1 (stereo not given) | . | . | . | . | .
CCn1ncc(/C=N\NC(=O)c2ccc3c(c2)c(C)c(C)n3Cc2ccccc2)c1C | 73.4 | 92.9 | . | . | .
Cn1c(=O)c2c(nc(NCCCN3CCOCC3)n2Cc2ccc(Cl)cc2Cl)n(C)c1=O | . | . | . | . | .
CC1(c2ccccc2)CC(C)(C)N(C(=O)C2CCCO2)c2ccccc21 (stereo not given) | 76.7 | 66.2 | . | . | .
NC(=O)c1ccsc1NC(=O)COC(=O)Cc1cccc2ccccc12 | 97 | . | . | . | .
O=S(=O)(NCCc1csc(-c2cccnc2)n1)c1ccc(Cl)s1 | 80 | 83 | . | . | .
COC(=O)c1cc(COC(=O)c2ccc(OC)c(S(=O)(=O)N3CCCC3)c2)oc1C | 97.5 | 97.0 | . | . | .
CC(=O)N1CCN(c2nc(C)nc3sc4c(c23)CCC(C)C4)CC1 (stereo not given) | 83 | 86 | . | . | .
CC(C)OC(=O)CSc1nnc(-c2cnccn2)n1-c1ccc(Cl)cc1 | . | . | . | . | .
CCCCCCCOC1(c2ccccc2)OC(=O)c2ccccc21 (stereo not given) | 78 | 76 | . | . | .
O=C(Nc1nc(-c2ccccc2)cs1)c1cccnc1 | 67 | . | . | . | .
C#CCn1c(=NC(=O)c2cccs2)sc2cccc(OCC)c21 | . | 68 | . | . | .
CCc1ccc(-c2nc(CS(=O)CC(=O)NCc3cccnc3)c(C)o2)cc1 (stereo not given) | . | 70.1 | . | . | .
CC1Cc2ccccc2N1Cc1nc2cc(Cl)ccc2c(=O)[nH]1 (stereo not given) | 57 | 80 | . | . | .
O=C(CSc1nnc(C2CC2)n1-c1ccccc1)Nc1ccc(N2CCOCC2)cc1 | . | . | . | . | .
COc1cccc(OC)c1OCCCc1c(C)n[nH]c1C | . | . | . | . | .
FC(F)(F)c1cccc(NC(=S)Nc2ccc(Cl)cc2Cl)c1 | . | . | . | . | .
CCc1ccc2c(c1)[C@]1(C(=O)N2)[C@@H]2C(=O)N(Cc3ccccc3)C(=O)[C@@H]2[C@@H]2CCCN21 | 75.0 | 67.7 | . | . | .
CCN(C1CCCCC1)S(=O)(=O)c1cn(C)c(=O)n(C)c1=O | . | . | . | . | .
O=C1c2ccccc2C(=O)N1CC1c2ccccc2CCN1C(=O)C1CCCCC1 (stereo not given) | 73.2 | . | . | . | .
Cn1c(=O)c2c(nc(SCC(=O)NC34CC5CC(CC(C5)C3)C4)n2C)n(C)c1=O | . | . | . | . | .
CCCN=Cc1c(CCC)[nH]n(-c2nc3ccccc3s2)c1=O | . | . | . | . | .
O=C1/C(=C/c2ccc([N+](=O)[O-])cc2)C=C(c2ccccc2)N1c1ccc(O)cc1 | . | . | . | . | .
SMILES | CYP2C19 inh | CYP2C9 inh | PLAP act | CYP2C9 act | CYP2C19 activ
Cc1ccc(S(=O)(=O)N(C)Cc2cc3ccccc3[nH]c2=O)cc1 | . | . | . | . | .
Cc1cc(C)cc(NC(=O)N2CCCC2C(=O)Nc2ccc(-n3cnnn3)cc2)c1 (stereo not given) | 83.0 | . | . | . | .
CCc1c(C)[nH]n(-c2ccc(Oc3ccccc3)c(S(=O)(=O)O)c2)c1=O | . | . | . | . | .
O=[N+]([O-])c1ccc(N2CCOCC2)cc1NCc1ccccc1 | . | . | . | . | .
CCOC(=O)CCC(NC(=O)c1ccc(NCN2C(=O)CCC2=O)cc1)C(=O)OCC (stereo not given) | . | . | . | . | .
O=C(NCc1ccco1)c1cc(-c2ccco2)on1 | . | . | . | . | .
O=S(=O)(NCCOCCNS(=O)(=O)c1ccccc1)c1ccccc1 | . | . | . | . | .
O=C(CNC(=O)c1ccco1)OCC(=O)c1ccc2ccccc2c1 | . | . | . | . | .
COc1ccccc1C(=O)NC(CCSC)C(=O)NCC(c1ccco1)N(C)C (stereo not given) | 68.6 | 66.8 | . | . | .
CCN(CC)C(=O)C1CCCN(Cc2ccccc2C(F)(F)F)C1 (stereo not given) | 57.5 | . | . | . | .

Bioassay records deposited in PubChem BioAssay by Sanford-Burnham Center for Chemical Genomics.
